Results on 40 molecules are retold here after PubChem BioAssay (NCI).

SMILES strings stand for the structures. Compounds without any hit were thinned out: in the full panel of roughly 83,000, 20% have a hit.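 Activity criterion: percent growth below 10, measured after cells in 96-well plates were exposed to a single compound concentration for 48 hours.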 Values without a mark were called inactive. Active and inactive are the calls of the source.

In the experiment the test system is HL-60(TB) leukemia. Put plainly: NCI-60 one-dose screen, 48 h (100 = growth as untreated, 0 = no growth, -100 = all killed). The settings on record: 10 µM unless noted.
For `CCN(Cc1ccc(Cl)c(Cl)c1)c1ccc2nc(N)nc(N)c2c1C`, the growth is -79.5% (active).
The value for `COC(=O)c1c2c(c(C)[n+]([O-])c1C)C(=O)C=C(NCc1ccc(F)c(F)c1)C2=O` was -24% (active).
To `Cc1ccc(/C=C(/C#N)n2nnc3ncccc32)cc1` belongs 0.0853% (active); to `Cc1ccccc1C(c1ccccc1)c1ccccc1C`, 88.4%.
Take `COc1ccc(-c2nc3sccn3c2/C=C/C(=O)c2cc(F)cc(F)c2)cc1`: the growth is 60.4%.
Turning to `COc1ccc(C(Cn2ccnc2)Sc2ccc(Cl)c(Cl)c2)cc1` (stereo not given), the growth was 70.7%.
The value for `CN1c2ccccc2C(C)(C)C12C=Cc1cc(O)ccc1O2` (stereo not given) was -30.1% (active); that for `CC(=O)c1cc(C(=O)c2ccc3c(c2)Sc2ccccc2N3)n2ccccc12` was 14.3%.
The value for `CC(C)=CCc1ccc(O)c(=O)cc1C(C)C` was -1.27% (active); that for `Nc1ccc(C(=O)/C=C/c2ccccc2)cc1` was 27.4%; that for `O=C(O)c1ccc(-c2nn(-c3ccc(C(F)(F)F)cc3)cc2CNc2ccc(Oc3ccccc3)cc2)cc1` was 35.5%.
The value for `CC(C)(C)OC(=O)N1C/C(=C\c2ccccc2)C(=O)/C(=C/c2ccccc2)C1` was 99.6%; that for `CC1(CO)CCCC1NCCNC1CCCC1(C)CO` (stereo not given) was 95.2%; that for `C[C@@H]1N=C(c2ccc(Cl)cc2Cl)Nc2nc3ccccn3c2C1=O` was 0.461% (active).
Take `CC(=O)OC[C@H]1OC(Sc2sc(C(=O)c3ccc(C)cc3)c(N)c2-c2nc3ccccc3s2)[C@H](OC(C)=O)[C@@H](OC(C)=O)[C@@H]1OC(C)=O` (stereo not given in full): the growth is 80%.
As to `N#Cc1c[nH]n2ccnc12`, the growth was 123%.
`CCOC(=O)C1OC1c1ccccc1` (stereo not given): the growth was 97%.
Turning to `CCCCCCCC(=O)SCC/C=C/[C@@H]1CC(=O)NCc2nc(co2)C2=N[C@@](C)(CS2)C(=O)N[C@@H](C(C)C)C(=O)O1`, the growth is 8.71% (active).
The value for `COc1cc(CCC[P+](c2ccccc2)(c2ccccc2)c2ccccc2)c(OC)c(OC)c1OC` was 65.7%; that for `CN1CCc2nc3sc(C(N)=O)c(N)c3c(-c3cccs3)c2C1` was 7.35% (active).
Take `O=S(=O)(c1cc(Cl)ccc1O)c1cc(Cl)ccc1O`: the growth was 74.2%.
The value for `CCCCCCCCNC(=O)[C@@H](N)CSCOC(C)=O` was 83.6%; that for `C=C(C)[C@@H]1C[C@@H]2Cc3cc(Cl)ccc3N1O2` was -8.6% (active).
To `COc1cc(C(=O)/C=C/c2c(Cl)nc3sccn23)cc(OC)c1OC` belongs 52.2%; to `N/C(=N\O)c1cn(C2OC(CO)C(O)C2O)c2ncnc(N)c12` (stereo not given), -43.5% (active); to `O=C(Cc1ccc(/C=C/C(=O)c2ncc[nH]2)cc1)Nc1ccc(S(F)(F)(F)(F)F)cc1`, 42.1%.
In the case of `CC(=O)C(=Cc1ccc(C=C(C(C)=O)C(C)=O)cc1)C(C)=O`, the growth is 7.08% (active).
To `COc1ccc2c(c1)CC/C(=C\c1cncc(Br)c1)C2=O` belongs 100%; to `COc1ccc(-c2cc(-c3cc(OC)ccc3OC)nc(SCC(C)=O)c2C#N)cc1`, 86.3%.
As to `CCCCCCCCCN(CCCCCCCCC)C(C)C(=O)c1ccc2cc(Br)c3ccccc3c2c1` (stereo not given), the growth is 102%.
To `N#Cc1c(NC(=O)c2ccccc2I)sc2c1CCCC2` belongs 12.6%; to `CN(C)c1ccc(-c2cc(-c3ccc(Nc4nc(Nc5ccc(Cl)cc5)nc(Nc5ccc(Cl)cc5)n4)cc3)nc(N)c2C#N)cc1`, 68%; to `COc1ccc(C2Nc3c(c(C(C)(C)C)nn3-c3ccccc3)C(=O)CS2)cc1` (stereo not given), 129%.
To `CCC(=O)C(CC)c1cccc(OC)c1` (stereo not given) belongs 97.5%; to `O=C1C=C(O)C(=O)C=C1O`, 91.2%; to `Cc1cc(N/N=C/c2nc(-c3ccc(Cl)cc3)oc2C)c2cc(Cl)ccc2n1`, 8.08% (active).
The value for `COc1cc2c(c(OC)c1OC)CCC(c1cccc(C(=O)Nc3ccc([N+](=O)[O-])cc3)c1)O2` (stereo not given) was 38.8%; that for `C=C1C(=O)O[C@H]2[C@H]1CC/C(CNC(=O)/C1=C/CC[C@@]3(C)O[C@H]3[C@H]3OC(=O)C(=C)[C@@H]3CC1)=C\CC[C@@]1(C)O[C@@H]21` was 57.4%.
As to `O=C(Cn1nnc2ccccc21)Nc1ccc(-c2nc3ccccc3s2)cc1`, the growth is 90.8%.
Take `CS(=O)(=O)c1ccc(-n2nc(-c3ccc(Br)cc3)c3ccccc3c2=O)cc1`: the growth is 93.3%.
